Assay [1] is described as follows: Nuclear factor erythroid 2-related factor 2/antioxidant responsive element (Nrf2/ARE) small molecule agonists: qHTS cell viability counter screen in human keratinocytes (AID 1919968; active = well fitted curve in the direction sought with a large enough effect in the repeat runs; an effect the other way counts as inactive or inconclusive; also: nearly all actives have a fitted effect of over 55% in size; also: potency is read from the fitted curve at half-maximal effect). The gist of the method: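 After a 5 h attachment period, ARE-reporter keratinocytes were dosed with compounds in DMSO and then cultured 23 h at 37 C. Cell viability came from CellTiter-Fluor signal read after a further 1 h.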
Background: In qHTS, concentration-response curves come from the screen itself.

Assay [2] in a line: Nuclear factor erythroid 2-related factor 2/antioxidant responsive element (Nrf2/ARE) small molecule agonists: luciferase reporter gene qHTS assay in human keratinocytes (AID 1919969; also: nearly all actives have a fitted effect of over 35% in size; also: potency is read from the fitted curve at half-maximal effect). (In a reporter assay the amount or activity of a reporter protein is the signal.)
The target in assay [3] is Gonadotropin-releasing hormone receptor (Homo sapiens) (UniProt P30968). Put plainly: Human gonadotropin-releasing hormone receptor (GnRHR) small molecule agonists, calcium flux assay in GnRHR-HEK293 cells (AID 1920063). Also: nearly all actives have a fitted effect of over 35% in size. The gist of the method: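 We seeded human GnRHR-expressing HEK293 cells for 18 hours, loaded them with calcium dye for an hour at 37 C, added test compounds, and recorded fluorescence intensity kinetically for three minutes.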
Sequence of Gonadotropin-releasing hormone receptor (Homo sapiens) (P30968 whole entry, looked up): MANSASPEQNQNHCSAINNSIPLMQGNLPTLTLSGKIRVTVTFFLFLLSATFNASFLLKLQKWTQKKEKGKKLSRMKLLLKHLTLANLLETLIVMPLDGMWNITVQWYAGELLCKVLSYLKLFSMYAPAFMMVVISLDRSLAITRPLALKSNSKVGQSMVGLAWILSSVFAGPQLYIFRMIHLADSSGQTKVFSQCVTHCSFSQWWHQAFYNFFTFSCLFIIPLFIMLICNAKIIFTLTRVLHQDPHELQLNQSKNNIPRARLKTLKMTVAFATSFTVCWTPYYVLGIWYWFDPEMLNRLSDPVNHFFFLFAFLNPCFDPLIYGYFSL
(In general: A change in cytosolic calcium serves as a functional read-out for many receptors and channels.)

In assay [4] the target is KiSS-1 receptor (Homo sapiens) (UniProt Q969F8). Put plainly: Human kisspeptin (KISS1R) small molecule agonists, calcium flux assay in KISS1R-HEK293 cells (AID 1920064; active = well fitted curve in the direction sought with a large enough effect in the repeat runs; an effect the other way counts as inactive or inconclusive). The gist of the method:
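Kinetic calcium assay, 1 s sampling over 3 min at Ex/Em 480/540, in HEK293 cells engineered with human KISS1R; compounds delivered in DMSO after 1 h dye loading.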

The nature of assay [5]: G protein-coupled receptor (GPCR) small molecule agonists, calcium flux assay: HEK293 wild type cell line counter screen (AID 1920065). The gist of the method: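 Calcium-sensitive dye, loaded 1 h at 37 C into cells cultured 18 h, reports compound-evoked calcium release as fluorescence (Ex/Em 480/540), measured over 3 min. Agonist mode; 15-point titrations, triplicate.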
Assay [6] can be described thus: p53 small molecule agonists, cell-based qHTS assay with human liver microsomes (AID 1963577). Also: potency is read from the fitted curve at half-maximal effect.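 As to activation: p53 response element beta-lactamase reporter cells with liver microsomes plus NADPH.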 The gist of the method: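 16 h, 37 C exposure of p53RE-bla cells to compounds with human liver microsomes and NADPH (0.5 mg/mL final each); detection via LiveBLAzer mixture, 2 h dark at room temperature.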
Assay [7] is described as follows: p53 small molecule agonists, cell-based qHTS assay with rat liver microsomes (AID 1963578). The method, boiled down: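 With rat liver microsomes and NADPH present (0.5 mg/mL final each), p53RE-bla cells are treated with compound for 16 h at 37 C. LiveBLAzer detection mixture is then applied for 2 h at room temperature in the dark.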
Assay [8] in a line: p53 small molecule agonists, cell-based qHTS assay with human liver microsomes: qHTS cell viability counter screen (AID 1963579). Also: nearly all actives have a fitted effect of over 45% in size. The gist of the method:
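In this multiplexed counter screen, the reporter plates were subsequently treated with CellTiter-Glo so that cell viability, reflected by luminescence, could be recorded for p53RE-bla cells dosed 16 h with compounds under microsomal activation (HLM and NADPH).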

Assay [9] is described as follows: p53 small molecule agonists, cell-based qHTS assay: qHTS cell viability counter screen (AID 1963581). Also: nearly all actives have a fitted effect of over 45% in size. The gist of the method: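 Following 5 h attachment, HCT-116 p53RE-bla cells took up compound for 16 h at 37 C; the reporter was read with B/G FRET substrate (2 h RT), and viability then via CellTiter-Glo ATP luminescence.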
Assay [10] concerns the target 5-hydroxytryptamine receptor 2A (Homo sapiens) (UniProt P28223). As to the kind of experiment: 5-hydroxytryptamine receptor 2A (HTR2A) small molecule agonists, cell-based qHTS assay (AID 1963587). Also: nearly all actives have a fitted effect of over 30% in size. The gist of the method: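 CHO cells stably expressing human HTR2A, plated 18 h, loaded with calcium dye 1 h at 37 C. Agonist mode: compounds added and intracellular calcium fluorescence recorded kinetically for 2 min at 1 sec intervals.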

In assay [11] the target is Muscarinic acetylcholine receptor M1 (Homo sapiens) (UniProt P11229). Put plainly: Cholinergic receptor muscarinic 1 (CHRM1) small molecule antagonists, cell-based qHTS assay (AID 1963588). Also: nearly all actives have a fitted effect of over 40% in size. Also: potency is read from the fitted curve at half-maximal effect. The gist of the method: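 CHRM1-CHO calcium-flux assay, antagonist mode. Cells were seeded 18 h, dye-loaded 1 h at 37 C and given compound for 5 min at RT, then acetylcholine was added at 50nM. FDSS fluorescence was read 3 min; 15 concentrations, three runs.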
Sequence of Muscarinic acetylcholine receptor M1 (Homo sapiens) (P11229 whole entry, looked up): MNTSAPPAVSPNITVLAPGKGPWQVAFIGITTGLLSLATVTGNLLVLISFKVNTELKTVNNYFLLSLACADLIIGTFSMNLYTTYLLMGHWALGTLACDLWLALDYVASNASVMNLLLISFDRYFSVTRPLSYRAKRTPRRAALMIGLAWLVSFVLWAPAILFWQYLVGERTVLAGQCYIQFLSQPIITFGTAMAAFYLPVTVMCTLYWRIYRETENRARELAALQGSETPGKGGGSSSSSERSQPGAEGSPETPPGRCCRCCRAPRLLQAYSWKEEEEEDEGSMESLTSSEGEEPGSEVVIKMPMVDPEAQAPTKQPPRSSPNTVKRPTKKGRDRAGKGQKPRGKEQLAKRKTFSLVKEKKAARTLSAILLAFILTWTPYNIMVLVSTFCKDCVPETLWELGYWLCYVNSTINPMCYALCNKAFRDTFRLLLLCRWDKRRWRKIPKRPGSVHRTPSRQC

Assay [12] shares this target. As to the kind of experiment: Cholinergic receptor muscarinic 1 (CHRM1) small molecule agonists, cell-based qHTS assay (AID 1963589). Also: nearly all actives have a fitted effect of over 35% in size. The method, boiled down:
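Measures agonist-induced intracellular calcium rise. Stable human CHRM1 CHO line, 1 h dye load at 37 C, compounds from DMSO, kinetic fluorescence read.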

A short description of assay [13]: cAMP Responsive Elements (CRE) small molecule agonists, cell-based qHTS assay (AID 1963590). The gist of the method: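 A CRE-responsive beta-lactamase reporter in HEK 293T cells was used. Treatment ran 3 h at 37 C; detection used LiveBLAzer B/G FRET substrate for 2 h at room temperature.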
Assay [14] is described as follows: cAMP Responsive Elements (CRE) small molecule antagonists, cell-based qHTS assay (AID 1963591; active = well fitted inhibition curve with a large enough effect in the signal ratio in the repeat runs, not every such curve was filed as active; the % refers to the signal ratio). The method, boiled down: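 HEK293T cells carrying a CRE-driven beta-lactamase reporter receive compound and NKH477 (0.25 uM final) for 3 h. Fluorescence from LiveBLAzer B/G FRET substrate is read after 2 h at room temperature.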
The target in assay [15] is Beta-2 adrenergic receptor (Homo sapiens) (UniProt P07550). Put plainly: Adrenergic beta2 receptor (ADRB2) small molecule antagonists, cell-based qHTS assay (AID 1963592). Also: series mostly up to about 92 µM; nearly all actives have a fitted effect of over 50% in size. The method, boiled down:
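Cells (CHO, stable ADRB2 overexpression) incubated 18-20hr at 37C; compounds added from DMSO; agonist mix (1nM isoproterenol, 100uM IBMX, 25uM Ro-20-1724) added; 0.5hr RT; d2-cAMP and anti-cAMP-cryptate added; 1hr RT; 665/615 nm read.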

The target of assay [16] is D(2) dopamine receptor (Homo sapiens) (UniProt P14416). Put plainly: Dopamine D2 receptor (DRD2) small molecule agonists, cell-based qHTS assay (AID 1963594). Also: nearly all actives have a fitted effect of over 35% in size. The gist of the method: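 HEK293 cells stably expressing human DRD2, pre-treated with PDE inhibitor Ro20-1724 (0.1 mM final) and compound 10 min at room temperature, then stimulated with NKH477 (200nM […]) for 30 min. cAMP read by HTRF (665/620 nm).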
Sequence of D(2) dopamine receptor (Homo sapiens) (P14416 whole entry, looked up): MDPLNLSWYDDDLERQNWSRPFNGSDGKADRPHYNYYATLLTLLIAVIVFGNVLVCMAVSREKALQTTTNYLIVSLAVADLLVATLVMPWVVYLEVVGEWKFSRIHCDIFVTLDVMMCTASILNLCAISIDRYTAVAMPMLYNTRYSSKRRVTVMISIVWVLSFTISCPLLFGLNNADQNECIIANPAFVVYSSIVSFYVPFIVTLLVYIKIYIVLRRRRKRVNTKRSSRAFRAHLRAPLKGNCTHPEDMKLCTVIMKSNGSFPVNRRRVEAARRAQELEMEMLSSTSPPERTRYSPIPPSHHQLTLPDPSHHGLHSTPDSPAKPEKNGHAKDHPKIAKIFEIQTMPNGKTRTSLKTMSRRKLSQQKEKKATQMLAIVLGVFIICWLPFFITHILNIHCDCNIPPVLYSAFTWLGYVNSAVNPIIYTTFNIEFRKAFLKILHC

For assay [17] the target is unchanged. As to the kind of experiment: Dopamine D2 receptor (DRD2) small molecule antagonists, cell-based qHTS assay (AID 1963595; active = well fitted inhibition curve with a large enough effect in the signal ratio in the repeat runs, with a control signal flat; the % refers to the signal ratio). The method, boiled down: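 Antagonism was scored as restored cAMP in HEK293-DRD2 cells. These cells were stimulated with 200 nM NKH477 and 12 nM quinpirole for 30 min at room temperature, in the presence of 0.1 mM Ro20-1724.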
Assay [18] in a line: p53 small molecule agonists, cell-based qHTS assay (AID 1963582; active = well fitted activation curve with a large enough effect in the signal ratio in the repeat runs, not every such curve was filed as active; the % refers to the signal ratio). The gist of the method:
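In this cell-based concentration-response screen, a p53 response element drives beta-lactamase; cells received DMSO-borne compounds after 5 h culture and were incubated a further 16 h before FRET substrate development.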

Assay [19] addresses 5-hydroxytryptamine receptor 2A (Homo sapiens) (UniProt P28223). Put plainly: 5-hydroxytryptamine receptor 2A (HTR2A) small molecule antagonists, cell-based qHTS assay (AID 1963586). Also: nearly all actives have a fitted effect of over 45% in size. The gist of the method: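 Antagonist-mode intracellular calcium assay: DOI (4 nM) added after 5 min compound pre-incubation at room temperature to dye-loaded HTR2A-CHO cells. Fluorescence followed for 3 min, sampled every second.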

The nature of assay [20]: p53 small molecule agonists, cell-based qHTS assay with rat liver microsomes: qHTS cell viability counter screen (AID 1963580). Also: nearly all actives have a fitted effect of over 45% in size. Also: potency is read from the fitted curve at half-maximal effect. The gist of the method: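 Viability is assessed in parallel with the p53 reporter read: HCT-116 p53RE-bla cells receive compounds plus rat microsomes and NADPH (0.5 mg/mL final apiece), incubate 16 h at 37 C, and then CellTiter-Glo luminescence is recorded.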

A number with no mark means an inactive call. Results filed as inconclusive are left out. Activity calls are given as the source filed them. Unless noted, calls follow the shape of the full dose curve.

Sequence of Beta-2 adrenergic receptor (Homo sapiens) (P07550 whole entry, looked up): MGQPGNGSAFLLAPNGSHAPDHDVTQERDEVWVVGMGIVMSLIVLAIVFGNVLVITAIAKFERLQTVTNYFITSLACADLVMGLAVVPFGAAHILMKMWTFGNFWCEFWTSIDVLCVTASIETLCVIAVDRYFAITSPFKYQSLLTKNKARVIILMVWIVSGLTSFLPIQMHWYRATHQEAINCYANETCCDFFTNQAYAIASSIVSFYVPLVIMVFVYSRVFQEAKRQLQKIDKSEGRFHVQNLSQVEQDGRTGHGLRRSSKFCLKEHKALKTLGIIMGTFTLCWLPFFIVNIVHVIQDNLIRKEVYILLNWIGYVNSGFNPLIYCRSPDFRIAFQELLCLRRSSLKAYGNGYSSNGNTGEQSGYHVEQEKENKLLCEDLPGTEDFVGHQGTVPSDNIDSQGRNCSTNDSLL
Sequence of 5-hydroxytryptamine receptor 2A (Homo sapiens) (P28223 whole entry, looked up): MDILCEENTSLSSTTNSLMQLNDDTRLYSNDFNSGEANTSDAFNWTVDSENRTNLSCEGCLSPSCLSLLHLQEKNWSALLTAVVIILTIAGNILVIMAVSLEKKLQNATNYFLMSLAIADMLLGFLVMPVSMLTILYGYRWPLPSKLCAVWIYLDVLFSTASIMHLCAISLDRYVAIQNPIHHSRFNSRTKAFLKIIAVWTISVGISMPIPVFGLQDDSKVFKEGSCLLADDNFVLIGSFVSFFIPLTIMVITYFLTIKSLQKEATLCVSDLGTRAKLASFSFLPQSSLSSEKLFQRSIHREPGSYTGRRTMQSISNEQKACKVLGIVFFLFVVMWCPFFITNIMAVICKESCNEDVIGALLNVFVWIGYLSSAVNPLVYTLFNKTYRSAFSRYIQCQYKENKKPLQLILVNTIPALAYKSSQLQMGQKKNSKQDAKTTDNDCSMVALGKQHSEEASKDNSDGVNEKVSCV
Sequence of KiSS-1 receptor (Homo sapiens) (Q969F8 whole entry, looked up): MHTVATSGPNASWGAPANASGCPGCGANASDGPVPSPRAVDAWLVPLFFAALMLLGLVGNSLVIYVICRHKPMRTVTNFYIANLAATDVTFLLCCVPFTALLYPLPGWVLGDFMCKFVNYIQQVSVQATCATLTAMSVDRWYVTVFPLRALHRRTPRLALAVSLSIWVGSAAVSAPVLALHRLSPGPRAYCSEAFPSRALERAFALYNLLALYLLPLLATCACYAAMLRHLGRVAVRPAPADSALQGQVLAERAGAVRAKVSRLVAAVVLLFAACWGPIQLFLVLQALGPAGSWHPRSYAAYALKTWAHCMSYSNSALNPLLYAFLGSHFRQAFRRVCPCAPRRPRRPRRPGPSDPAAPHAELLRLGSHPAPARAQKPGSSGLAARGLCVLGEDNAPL

Regarding `COC(=O)N(C(=O)N1COC2(C(=O)OC)Cc3cc(Cl)ccc3C2=N1)c1ccc(OC(F)(F)F)cc1` (stereo unspecified), the Potency entry in assay [1], in assay [2], in [3], in assay [4], in assay [5] and in assay [6] was “inactive” in each case. Further, the Potency entry in assay [7], in assay [8], in [9], in assay [10], in assay [11] and in assay [12] was “inactive” in each case. Also, the Potency entry in assay [13], in [14], in assay [15], in [16] and in assay [17] was “inactive” each time.
Take `N#Cc1c(Cl)cccc1Cl`: the Potency entry in [1], in [2], in assay [3], in assay [4], in [5] and in assay [6] was “inactive” each time. In addition, the Potency entry in [7], in [8], in assay [9], in assay [18], in [10] and in assay [12] was “inactive” each time. Moreover, the Potency result in [13], in assay [14], in assay [15], in assay [16] and in assay [17] was “inactive” throughout.
With `CCC(C(N)=O)N1CCCC1=O` (stereo unspecified), the Potency result in assay [1], in assay [2], in assay [3], in assay [4], in [5] and in assay [6] was “inactive” in each case. Moreover, the Potency entry in assay [7], in assay [9], in assay [19], in [10], in assay [11] and in assay [12] was “inactive” throughout. The Potency result in [13], in [14], in [15] and in assay [17] was “inactive” in each case.
Consider `CCOC(=O)CC(=O)CCl`, for which the Potency entry in assay [1], in assay [3], in [4], in assay [5], in assay [6] and in [7] was “inactive” in each case. The Potency result in [20], in assay [9], in assay [19], in assay [10], in assay [11] and in [12] was “inactive” throughout. Besides, the Potency entry in assay [13], in assay [14], in assay [15] and in assay [17] was “inactive” in each case. Further, the Potency in assay [2] was 68.6 µM (active).
As for `CNP(=O)(OC)Oc1ccc(C(C)(C)C)cc1Cl` (stereo unspecified), the Potency result in [1], in assay [3], in [4], in [5], in assay [8] and in assay [20] was “inactive” each time. The Potency entry in assay [9], in [18], in assay [19], in assay [10], in assay [11] and in assay [12] was “inactive” in each case. The Potency entry in assay [13], in assay [14], in assay [15], in assay [16] and in [17] was “inactive” throughout. Moreover, the figures for the Potency in [2] and in [6] were 48.6 µM (active) and 3.24 µM (active), respectively.
As to `CO/C=C(/C(=O)OC)c1ccccc1COc1cccc(C(F)(F)F)n1`, the Potency entry in [1], in assay [2], in [3], in assay [4], in [5] and in assay [6] was “inactive” throughout. In addition, the Potency entry in [7], in [8], in assay [9], in assay [19], in assay [10] and in assay [11] was “inactive” throughout. Besides, the Potency entry in [12], in assay [13], in assay [15] and in [17] was “inactive” each time.
On to `C/C(=C\c1ccccc1)[N+](=O)[O-]`, for which the Potency was 30.6 µM (active) in assay [1], 15.4 µM (active) in assay [2] and 36.3 µM (active) in assay [20]. For the same compound, the Potency result in assay [3], in [4], in assay [5], in assay [6], in assay [7] and in assay [9] was “inactive” throughout. Further, the Potency entry in [18], in assay [19], in assay [10], in [11], in assay [12] and in assay [14] was “inactive” throughout. Moreover, the Potency entry in assay [15], in assay [16] and in assay [17] was “inactive” each time.
With `CC(Cc1ccc(C(C)(C)C)cc1)CN1C[C@@H](C)O[C@@H](C)C1` (stereo partly specified), the Potency entry in assay [1], in [3], in [4], in assay [5], in assay [6] and in [7] was “inactive” each time. Moreover, the Potency result in assay [20], in assay [9], in [18], in [12], in assay [13] and in assay [14] was “inactive” each time. In addition, the Potency result in [15] and in assay [16] was “inactive” throughout. Besides, the Potency in assay [2] is 61.1 µM (active); in [11], 37.5 µM (active).

(Values after PubChem BioAssay (Tox21).)
